Assay outcomes (PubChem BioAssay)
Compounds with a hit are over-represented: about 5.7% of the library has one in this group of screens.
GLP1R inv ag = acts as inverse agonist at human GLP-1 receptor; P43220; HEK293 GLP-1R CRE-luciferase, luminescence, 24 h; GLP-1R form is constitutively active; Potency, µM (titrated, usually from 38.3 µM), for the others: at the highest dose activity change, negative = inhibition, hits mostly inhibitors; 410,000 compounds, 1.6% hits; AID 624417; further: potency means the concentration at half of the fitted maximal effect; on the % scale 0 is the no-effect control and ±100 the full control effect; nearly all actives have a fitted effect of over 55% in size
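HEK293 cells stably co-expressing constitutively active GLP-1R and a cAMP-responsive luciferase reporter were seeded in DMEM with 10% Nu serum, given compounds after 12 h, and incubated 24 h at 37 deg C. Luminescence was then read.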
GLP1R ag = GLP-1 receptor (human) agonism | HEK293 GLP-1R CRE-luciferase, luminescence, 4-6 h; cells express a hypersensitive GLP-1R form | P43220 | Potency, µM (series often up to 45.6 µM), inactives show top-dose activation, actives largely listed as activators | AID 624172 | 380,000 compounds, 0.007% hits; further: potency means the concentration at half of the fitted maximal effect; % of control where 0% means no effect
ClpP mod = qHTS Assay for Activators of ClpP; purified B. subtilis ClpP, FRET peptide cleavage, 20 min; 340,000 compounds, 1.9% hits; ATP-dependent Clp protease proteolytic subunit (Bacillus subtilis (strain 168)), P80244; Potency, µM (titrated, usually from 57.5 µM), without a hit: at the highest dose activity change, negative = active; active means well fitted falling curve with a large enough effect; inconclusive means small, poorly fitted or top-dose-only effect; inactive means no such curve, though single readings can be large or run the other way; further: potency means the concentration at half of the fitted maximal effect; the source files actives as falling curves though it sought activators and does not explain the sign; nearly all actives have a fitted effect of over 65% in size
Target sequence (P80244 whole entry, looked up): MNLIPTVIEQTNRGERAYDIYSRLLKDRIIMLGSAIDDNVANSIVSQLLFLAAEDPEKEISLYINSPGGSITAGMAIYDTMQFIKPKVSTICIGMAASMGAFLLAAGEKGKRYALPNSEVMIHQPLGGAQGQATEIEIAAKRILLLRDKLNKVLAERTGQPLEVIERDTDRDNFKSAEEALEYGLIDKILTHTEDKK
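ClpP 10 microg/mL final, pH 8 Tris/KCl buffer with BSA, glycerol, Tween-20; compound pinned in; FRET-FV substrate; RT 20 min; Ex320/Em430; ΔFRET vs ADEP 5.8 microM, DMSO, no enzyme.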
DRD3 antagonist = blocks the human D3 dopamine receptor; P35462; D3R cells, DiscoveRx beta-arrestin luminescence, antagonist mode; stronger effect = lower value; max response, negative = inhibition, %; AID 652054; 360,000 compounds, 2.5% hits; in the data active means max response below about -50%; inconclusive means no clear call, values can overlap the other calls; further: on the % scale 0 is the no-effect control and ±100 the full control effect
Target sequence (P35462 whole entry, looked up): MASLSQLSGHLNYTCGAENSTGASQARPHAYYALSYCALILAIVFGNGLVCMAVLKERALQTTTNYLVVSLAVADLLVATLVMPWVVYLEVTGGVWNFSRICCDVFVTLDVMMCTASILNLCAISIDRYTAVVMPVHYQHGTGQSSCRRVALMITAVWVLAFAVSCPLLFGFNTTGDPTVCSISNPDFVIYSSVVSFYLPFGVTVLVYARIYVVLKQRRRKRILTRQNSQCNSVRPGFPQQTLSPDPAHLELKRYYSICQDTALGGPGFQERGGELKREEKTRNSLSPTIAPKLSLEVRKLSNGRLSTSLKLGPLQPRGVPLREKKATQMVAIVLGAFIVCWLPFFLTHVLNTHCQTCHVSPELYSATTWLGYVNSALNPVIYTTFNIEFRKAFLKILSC
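Cells expressing the human receptor were seeded at 1500 cells/well, incubated overnight at 37 degrees C in 5% CO2, then exposed to library compounds with dopamine controls for 90 minutes at 37 degrees C before luminescent detection.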
HEK293 tox = cytotoxic in the GLP-1 receptor inverse agonist counter-screen | 410,000 compounds, 0.13% hits | Potency, µM (series often up to 38.3 µM), for the others: at the top dose activity change, negative = inhibition, most hits filed as inhibitors | HEK293 cAMP-luciferase reporter cells, luminescence, 24 h | AID 624418;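 further: loss of luciferase light is scored as toxicity; potency means the concentration at half of the fitted maximal effect; on the % scale 0 is the no-effect control and ±100 the full control effect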
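Luminescence readout: signal drop marks cytotoxicity. Plated cells grew 12 h at 37 °C, 5% CO2, received 23 nL compound for 24 h, then got luciferase reagent, read after 12 min at RT.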
D3 ag = agonists of human D3 dopamine receptor; P35462; D3R DiscoveRx beta-arrestin cells, luminescence, 90 min; max activation, %; 410,000 compounds, 0.58% hits; AID 652048; in the data active means max activation above about 30%; further: 0% is about no effect
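Agonist-mode cell screen: cells plated at 1500/well and incubated overnight at 37 °C, then exposed to library compounds for 90 min at 37 °C. Detection reagent was added for 30–60 min at room temperature, and luminescence was read.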
* marks the source's active call; other numbers are inactive results; ? = inconclusive; / = no result given. Unless noted, the call rests on the fitted dose curve; in most records, active means well fitted curve in the direction sought with a large enough effect; inconclusive means small, poorly fitted or top-dose-only effect, or another doubt; inactive means no such curve, though single readings can be large; an effect the other way counts as inactive or inconclusive.

SMILES	GLP1R inv ag	GLP1R ag	ClpP mod	DRD3 antagonist	HEK293 tox	D3 ag
CN(C)CCNc1ncnc2c1sc1nc(-c3ccccc3)c3c(c12)CCCC3	?	-10.2%	/	-1.1	?	1.7
N#Cc1c(N)[nH]c(C(=O)c2ccccc2)c1-c1ccccc1Br	25.1%	15.9%	0.3%	-14.6	-5.6%	-6.9
CSc1ccc(NC(=O)C2(C)CCN2C(=O)c2ccccc2CCc2ccccc2)cc1 (stereo not given)	10µM*	-3.0%	-2.9%	?	2.6%	-4.8
CCOC(=O)c1cccc(NC(=O)CC2C(=O)N(c3ccccc3)C(=O)N2Cc2ccco2)c1 (stereo not given)	-7.3%	/	-1.5%	/	-0.2%	-2.7
CC(C)N1C(=O)c2ccccc2NC(=O)C1C(=O)NCc1ccccc1 (stereo not given)	-3.3%	/	-2.1%	2.5	12.3%	-3.1
C/C(=N\Nc1nc(C(C)(C)C)cs1)c1ccccc1	8.91µM*	-0.5%	-0.4%	3.6	1.7%	-10.6
CCN(CC(=O)NCc1cccs1)C(=O)c1ccc(S(=O)(=O)N(C)c2ccccc2)cc1	-12.1%	0.7%	22.4µM*	-5.9	10.8%	-4.7
Fc1ccc(CN2CCN(c3ncccn3)CC2)cc1	-5.2%	6.2%	-2.1%	-17.2	9.5%	50.8*
CCCC1C(C(=O)OCC)=C(C)NC(C)=C1C(=O)OCC	?	30.1%	20µM*	-12.4	-1.5%	1.6
CN(C)S(=O)(=O)Oc1ccsc1C(=O)Nc1ccc(Cl)c(Cl)c1	10µM*	-1.4%	2.3%	-14.5	21.4%	-6.1
COc1ccc2c(c1)sc1ncc(C(=O)NCc3ccc(Cl)cc3)c(=O)n12	9.2%	/	-11.8%	/	3.7%	9.0
O=C(Nc1ccccc1N1CCCC1)c1ccco1	1.6%	6.4%	-0.4%	15.5	1.1%	0.4
Cc1cc(Br)cn2c(Cc3ccccc3)c(-c3ccc(Cl)cc3)nc12	3.0%	0.9%	-2.5%	-18.7	-6.6%	-5.8
CCSc1n[nH]c2nc3c(c(=O)n12)C1(CCCC1)Cc1ccccc1-3	?	-1.4%	14.1µM*	?	252.2%	-8.0
O=[N+]([O-])c1ccc(N/N=C2/CCCCC2c2ccccn2)cc1 (stereo not given)	1.26µM*	7.3%	/	0.0	-2.5%	-11.3
COc1ccccc1C(NC(=O)C1CCN(CCOc2ccc(Cl)cc2)CC1)c1ccccn1 (stereo not given)	?	-4.2%	-2.0%	-77.8*	-17.7%	-8.3
Cc1nn(-c2ccc(N3CCOCC3)nn2)c(C)c1CCC(=O)Nc1ccc(F)cc1F	-0.6%	/	1.1%	/	-4.0%	74.6*
Cn1nnc(NC(=S)NC(=O)c2cc(Cl)ccc2Cl)n1	?	-0.6%	1.3%	-70.0*	-2.1%	-21.2
O=C(CN1C(=O)COc2ccc(S(=O)(=O)N3CCCCCC3)cc21)N1CCN(c2ccc(F)cc2)CC1	?	0.0%	0.9%	/	0.9%	-24.0
COc1cc(N2C(=O)C=CC2=O)ccc1N1C(=O)C=CC1=O	?	-33.8%	-0.6%	-67.9*	?	-29.7
Cc1cc(C)c2c(=O)n(CC(=O)NCCCN3CCOCC3)sc2n1	1.6%	-7.9%	-16.8%	-22.4	2.0%	3.6
CC(=O)COc1ccc2c3c(c(=O)oc2c1C)CCCCC3	0.0%	?	25.1µM*	38.9	-17.5%	29.8
COc1ccccc1N1CCN(CCCNC(=O)c2nnc(Cc3c(F)cccc3Cl)o2)CC1	-26.3%	/	-1.7%	/	-4.2%	-23.0
CCOC(=O)C1CCCN(C(=O)c2cc3nc(-c4ccc5c(c4)OCO5)cc(C(F)(F)F)n3n2)C1 (stereo not given)	108.1%	42.6%	-5.8%	46.7	9.8%	120.4*
Brc1cccc(-c2nnc(CN3CCN(c4ccccn4)CC3)o2)c1	18.9%	/	1.2%	/	-3.8%	22.4
SMILES	GLP1R inv ag	GLP1R ag	ClpP mod	DRD3 antagonist	HEK293 tox	D3 ag
C=CCc1c(C)nc2c(OC)cccc2c1Cl	?	?	-0.7%	18.0	-1.1%	2.7
CCn1c(=O)c([N+](=O)[O-])c(NCCN(C)C)c2ccccc21	1.0%	6.1%	0.5%	-58.5*	-20.0%	-22.2
O=S(=O)(c1ccccc1)c1nc(-c2cccs2)oc1NCC1CCCO1 (stereo not given)	-14.9%	25.7%	25.1µM*	-21.1	40.8%	-1.6
Cc1ccc(C(=O)NCC(=O)OCC(=O)NC(C)C2CC3CCC2C3)cc1 (stereo not given)	19.4%	10.2%	31.6µM*	-2.8	9.1%	-12.6
Clc1cccc(-c2cc3nc4c(c(N5CCN(c6cnccn6)CC5)n3n2)CCCC4)c1	-21.2%	1.0%	10µM*	6.1	12.3%	-3.5
CN1C[C@H](C(=O)N[C@]2(C)O[C@@]3(O)[C@@H]4CCCN4C(=O)[C@H](Cc4ccccc4)N3C2=O)C[C@@H]2c3cccc4[nH]cc(c34)C[C@H]21	/	/	/	/	/	2.4
COc1ccc(C(CNC(=O)CNC(=O)c2cccc(C)c2)N2CCCCC2)cc1 (stereo not given)	-8.9%	-2.5%	2.8%	-51.7*	-12.4%	-27.4
CCCCN(CCCNC(=O)c1ccc(CS(=O)(=O)c2c(Cl)cccc2Cl)o1)Cc1ccccc1	?	11.4%	-0.2%	-22.9	-22.5%	-13.2
CN(C)Cc1cn(CC[C@@H]2CC[C@@H](NC(=O)Nc3ccccc3F)[C@@H](CO)O2)nn1	8.3%	/	-1.7%	-6.1	0.6%	3.6
Cc1cccc(N2CCN(C(=O)CCCn3ncn4c(cc5occc54)c3=O)CC2)c1C	-14.9%	/	-1.0%	/	1.5%	14.5
O=C(NCCN1CCN(c2ccccc2)CC1)C1(S(=O)(=O)c2ccc(Cl)cc2)CC1	-4.5%	5.1%	0.5%	-52.5*	-16.8%	-1.3
O=c1c2ccccc2nc(/C=C/c2ccccc2)n1CCc1ccccc1	0.1%	2.3%	0.6%	3.9	-15.1%	0.0
COC(=O)c1ccc(CN2CCCC(C(=O)c3cc(F)ccc3OC)C2)cc1 (stereo not given)	?	-1.1%	-10.6%	-95.5*	-6.5%	-17.5
CCCCC(CC)Cn1c(N)c(C#N)c2nc3ccccc3nc21 (stereo not given)	-12.4%	-0.6%	31.6µM*	14.4	21.0%	-1.9
O=C(NN=C1C2CC3CC(C2)CC1C3)c1ccncc1	-5.2%	12.0%	-1.0%	2.8	56.6%	-2.1
COc1ccc(-c2cc(C(=O)NCc3ccc(C(F)(F)F)cc3)[nH]n2)c(C)c1	?	-2.8%	1.7%	-6.6	-11.7%	-7.9
